Compound activity as filed in PubChem BioAssay.
D1 allo mod: allosterically modulates the human D1 dopamine receptor. HEK293 D1, CRE-luciferase, dopamine EC30 potentiation; actives deviate in either direction. actives 5.9% (n = 58,000). B-score at 10 µM;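 active = luminescence count or its row- and column-corrected plate score outside the 99.7% band of the plate's sample wells, on either side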
Mac1 fbg inh: inhibitors of human CD11b/CD18 binding to fibrinogen | K562 CD11b/CD18 adhesion to fibrinogen, ATPlite luminescence; Mn2+ added to activate the integrin | inhibition, % at 10 µM | actives 0.54% (n = 93,000) | AID 1497;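 active = primary inhibition of 50% or more at 10 µM, then 40% or more on retest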
hDAT+cocaine: changed human dopamine transporter uptake under cocaine IC80. B-score at 10 µM. LLC-PK1 hDAT cells, [14C]-dopamine uptake with cocaine IC80; actives deviate in either direction. AID 449768. Q01959. actives 1.3% (n = 110,000);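 active = Z score or B-score, a plate-position-corrected score, falls beyond the plate's 99.7% confidence bounds, in either direction; inactive = both scores lie inside the 99.7% bounds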;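 also: scored against the spread of the other compound wells on the same plate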
FAK inh: blocks human focal adhesion kinase activity; biochemical FAK kinase activity assay; inhibition, %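 (tested at 7 µM)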; actives 0.84% (n = 97,000); AID 727; in the data active = inhibition above about 19%;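 also: 0% = DMSO and 100% = reference compound high control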
PTK2B oligo ant: antagonists of human Pyk2 oligomerization. Q14289. Q293 cells, Pyk2 FERM NanoBiT luminescence; active compounds read low. z-score (the deposit names both 25 µM and 10 µM). actives 0.83% (n = 99,000). AID 1347419;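 active = Z-score of -3 or lower, scaled per plate to the spread of control and sample wells; inactive = z-score above -3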;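 also: negative z-score means lost luminescence so less FERM oligomerization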
Target sequence (Q14289 whole entry, looked up): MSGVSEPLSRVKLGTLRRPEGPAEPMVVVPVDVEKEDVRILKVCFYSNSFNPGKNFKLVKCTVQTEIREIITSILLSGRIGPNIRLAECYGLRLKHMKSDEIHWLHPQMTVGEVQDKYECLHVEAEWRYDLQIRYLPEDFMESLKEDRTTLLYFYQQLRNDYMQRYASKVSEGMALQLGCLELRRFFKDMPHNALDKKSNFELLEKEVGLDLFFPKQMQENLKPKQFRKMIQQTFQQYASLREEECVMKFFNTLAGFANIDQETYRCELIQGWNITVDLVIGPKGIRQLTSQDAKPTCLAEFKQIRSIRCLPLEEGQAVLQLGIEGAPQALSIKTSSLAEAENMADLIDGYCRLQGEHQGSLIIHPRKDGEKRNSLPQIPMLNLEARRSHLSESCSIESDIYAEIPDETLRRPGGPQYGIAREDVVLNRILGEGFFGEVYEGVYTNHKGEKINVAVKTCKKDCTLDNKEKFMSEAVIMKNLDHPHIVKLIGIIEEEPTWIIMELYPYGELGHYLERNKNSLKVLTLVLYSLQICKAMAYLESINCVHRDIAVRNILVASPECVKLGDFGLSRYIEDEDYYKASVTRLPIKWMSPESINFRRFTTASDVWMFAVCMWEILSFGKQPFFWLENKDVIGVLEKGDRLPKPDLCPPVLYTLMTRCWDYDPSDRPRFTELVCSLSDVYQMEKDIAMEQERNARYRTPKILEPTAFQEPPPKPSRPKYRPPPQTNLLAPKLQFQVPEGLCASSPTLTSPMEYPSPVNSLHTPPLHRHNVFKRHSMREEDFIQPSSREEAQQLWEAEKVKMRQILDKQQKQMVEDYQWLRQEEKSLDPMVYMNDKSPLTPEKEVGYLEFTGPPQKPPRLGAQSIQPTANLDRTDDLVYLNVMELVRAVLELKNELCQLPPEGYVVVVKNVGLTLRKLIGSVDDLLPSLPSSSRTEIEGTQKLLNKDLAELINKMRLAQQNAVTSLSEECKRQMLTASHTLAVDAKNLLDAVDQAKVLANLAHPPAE
CD11b adhes enh: increases human CD11b/CD18 adhesion to fibrinogen; P05107+P11215; K562 CD11b/CD18 adhesion to fibrinogen, ATPlite luminescence; activation, % at 10 µM; actives 0.07% (n = 93,000); AID 1499;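 active = 10 µM primary screen giving 50% or more activity, confirmed by 40% or more on retest at that dose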
* hit, by the source's call; x = not tested or not shown. This excerpt belongs to a sample that is enriched for hits.

SMILES	D1 allo mod	Mac1 fbg inh	hDAT+cocaine	FAK inh	PTK2B oligo ant	CD11b adhes enh
O=C(Nc1ccc(N2CCOCC2)cc1)c1ccc2nc(-c3ccco3)c(-c3ccco3)nc2c1	1	-10	-0.13	8	-2.5	103
Cc1ccc2cccc(NC(=O)c3ccc(Br)o3)c2n1	-0.15	10	0.37	0	-1.6	0
COC(=O)c1ccc(Cn2nc(C)c(Br)c2C)cc1	-2.7*	-11	0.24	5	-1.3	-3
COc1ccc2nc(NC(=O)Nc3ccccc3)sc2c1	x	x	0.26	x	x	x
C=CCNC(=S)NNc1nc2c(c(=O)[nH]1)C1(CCCCC1)Cc1ccccc1-2	x	101	x	x	x	-7
O=c1cc(N2CCCCC2)c(-c2ccccc2)nn1Cc1c(Cl)cccc1Cl	x	x	0.77	2	-2.7	x
COc1ccc(-c2cn3c(C)c(C(=O)Nc4ccncc4)sc3n2)cc1	-3.3*	8	-0.28	18	x	1
Cc1cccc(-n2ncc3c(NCCc4ccc(S(N)(=O)=O)cc4)ncnc32)c1	-6.9*	0	0.65	5	x	0
COc1ccc(OC)c(NC(=O)CSc2nnc(Cc3cccn3C)n2CCc2ccccc2)c1	0.28	-15	3*	-3	0.42	4
COc1ccc(C2c3c(ncn(CCN4CCOCC4)c3=N)Oc3ccc4ccccc4c32)cc1 (configuration not stated)	x	44	3.4*	2	-2.6	-1
Fc1ccc(Cn2ccc(-c3cnc(-c4ccccc4)s3)n2)cc1	x	56*	-0.56	1	-1.3	-4
COc1ccc(OC)c(C2C(C(C)=O)=C(O)C(=O)N2CCN2CCOCC2)c1 (configuration not stated)	0.28	2	0.57	0	2	-6
O=S(=O)(NCc1ccco1)c1cccc2cccnc12	-0.55	x	-0.093	7	0.09	x
CC(C)CC(=O)n1sc(NC(=O)c2ccccc2)nc1=O	x	55*	-0.83	-3	-0.16	-7
COc1ccc(Br)cc1C(=O)Nc1cccc(-c2nnc(-c3ccco3)o2)c1	-0.024	x	0.56	66*	-1.2	x
COc1ccc(C2=NOC(C)(c3nnc(-c4ccncc4)o3)C2)cc1 (configuration not stated)	x	x	-0.32	x	x	x
CCN(CC)CCNC(=O)CCCCn1c(=S)[nH]c2c([nH]c3ccc(OC)cc32)c1=O	0.93	-18	2.6*	8	x	-1
O=C(Nc1ccc(NC(=O)c2ccco2)nc1)c1ccccn1	-4.1*	-21	0.21	x	-0.9	1
COc1ccc(Oc2coc3c(CN4CCOCC4)c(O)ccc3c2=O)cc1	x	7	-7.4*	2	1.9	4
CCC(=O)Nc1cc2nn(-c3ccc(OC)cc3)nc2cc1C	-5*	-3	-1.2	x	-0.02	-7
COc1ccc2[nH]c3nc(SC(C)C)nnc3c2c1	-4*	x	x	-2	0.37	x
COC(=O)c1cc(=O)n(CCc2ccc(OC)cc2)c(=Nc2ccc(F)c(Cl)c2)s1	x	-4	1.2	1	x	9
Cc1ccc(C(=O)C[n+]2cc(-c3ccc(C)cc3)n3c2CCCCC3)cc1	x	54*	x	5	-0.93	-6
CC(C)C(=O)Nc1ccc(NC(=O)c2ccccn2)cn1	-4.9*	16	-1.5	2	1	-1
COc1ccc(CNc2nc3nc(C)c(Cl)c(C)n3n2)cc1OC	6.2*	x	1.1	-2	0.97	x
SMILES	D1 allo mod	Mac1 fbg inh	hDAT+cocaine	FAK inh	PTK2B oligo ant	CD11b adhes enh
c1ccc2c(c1)ncn2-c1ncnc2sc3c(c12)CCCC3	x	5	0.29	-4	-0.18	-2
Cn1cccc1Cc1nnc(SCC(=O)Nc2ccc(F)cc2)n1CCc1ccccc1	-0.027	2	-1.1	x	x	-1
NC1=NC[C@H](Cc2ccccc2)N1CCCCC1CCCCC1	x	x	-3*	x	x	x
CCCCCc1cc(=O)oc2c(C(CCN3CCCC(C)C3)c3cc(OC)c(OC)c(OC)c3)c(OC)cc(OC)c12 (configuration not stated)	x	x	-2.9*	x	x	x
Cc1ccc2[nH]c(=O)c(CN(CCc3ccccc3)C(=O)N3CCOCC3)cc2c1	-0.1	25	0.99	-1	-0.63	-2
C/C(N)=C(/C#N)C(=O)CSc1nc2ccccc2c(=O)n1-c1ccc(C)c(Cl)c1	x	-9	x	x	x	1
CCN1C(=O)[C@@H]2[C@H](C1=O)[C@@H]1CC(C(=O)OC)=C[C@@H](C(=O)OC)C3C1=C(C(=O)C3(CC)CC)[C@@H]2C (some centres not stated)	x	x	-0.6	x	x	x
CCOC(=O)c1sc(NC(=O)C(CC)Sc2nnc3c4ccccc4n(CC)c3n2)nc1C (configuration not stated)	4.2*	x	x	x	x	x
CCO[C@H]1OC(C(=O)NCc2nc3ccccc3[nH]2)=C[C@@H](c2ccc3c(c2)OCO3)[C@@H]1CCCO	x	x	2.7*	x	x	x
N=c1oc2ccc3ccccc3c2cc1-c1nnc2n1CCCCC2	0.081	21	3.4*	2	-0.05	-1
COC(=O)c1cc(NC(=O)CSc2nncn2C)cc(C(=O)OC)c1	x	-3	-0.073	-1	0.25	-2
Cc1oc2c(c1C(=O)c1ccc(Cl)cc1)C(=O)C(=O)c1ccccc1-2	x	-9	x	16	-3.6*	-5
COc1ccc(OC)c(C(=O)CSc2nc3c(c(=O)n(C)c(=O)n3C)n2C(C)C)c1	6.1*	1	-0.48	-5	1.7	-3
CN(CC(CC(=O)Nc1nncs1)c1ccccc1)S(=O)(=O)c1ccc(Br)cc1 (configuration not stated)	x	-10	0.15	3	x	-3
COC(=O)c1ccccc1NC(=O)CN(C)S(=O)(=O)c1ccc(OC)c(C)c1	0.42	12	0.56	0	1.8	3
CCOC(=O)c1cccc(NC(=O)C2CCCN(S(=O)(=O)c3c(C)nn(C)c3C)C2)c1 (configuration not stated)	-0.17	-4	3*	-4	x	5
CCOc1ccc(N(C)S(=O)(=O)c2ccc3[nH]cc(C(=O)NCC4CCCO4)c(=O)c3c2)cc1 (configuration not stated)	-1.4	-13	-0.83	0	-1.1	6
Cc1ccc(CNC(=O)[C@H](C)[C@H]2C[C@]2(C)[C@H](NC(=O)OCc2ccccc2)c2ccccc2)o1	x	x	0.29	x	x	x
C=CCNS(=O)(=O)c1ccc(OCC(=O)OC)cc1	-0.23	2	-0.36	-7	1.2	-2
COc1ccc(N2CCN(c3nc4c(c(=O)[nH]c(=O)n4C)n3Cc3ccccc3Cl)CC2)cc1	1.1	x	x	x	x	x
CSc1nc(SCC(=O)NCc2ccco2)c2c3c(sc2n1)CN(C)CC3	-0.0025	x	-0.78	22*	-0.36	x
c1ccc(-c2cnnc(N3CCOCC3)n2)cc1	x	-13	-0.36	-8	-0.76	-5
COc1ccc(OC)c(C2CC(=O)N3CN(c4ccccc4)CSC3=C2C#N)c1 (configuration not stated)	-0.46	4	-0.38	0	x	4
c1ccc(-c2nc3cnccn3c2Nc2ccc3c(c2)OCCO3)cc1	0.56	x	2.5*	15	-2	x
